Assay results reported in the supplement of paper PMC4466140.

B1: unnamed (peptide)
chain: TSIEIPKRSPLRFTS

Molecular target: AgAbp1
Test: SPOT peptide array binding signal intensity (averaged, normalized) (arbitrary units (background-subtracted, floor 0; scale differs between SH3 domains)); higher = stronger binding of the SH3 domain to the peptide
Method in brief: (§1)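 Four yeast species supplied the SH3 domains, which were expressed as GST fusions in E. coli BL21(DE3) and purified on glutathione Sepharose. Incubation with cellulose membranes carrying synthetic 15-mer peptides, cysteines exchanged for serines, ran overnight at 4°C at 10 μg/ml in TBS-based blocking buffer. Binding signal is reported as normalized, background-subtracted spot intensity averaged over replicates, in arbitrary units not shared between domains.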

Binder | SPOT peptide array binding signal intensity
B1 | 9

Molecular target: AgBbc1
Test: as above
Method in brief: as §1

Binder | SPOT peptide array binding signal intensity
B1 | 41.5

Molecular target: AgBem1-D1
Test: as above
Method in brief: as §1

Binder | SPOT peptide array binding signal intensity
B1 | 9

Molecular target: AgBzz1-D1
Test: as above
Method in brief: as §1

Binder | SPOT peptide array binding signal intensity
B1 | 27

Molecular target: AgBzz1-D2
Test: as above
Method in brief: as §1

Binder | SPOT peptide array binding signal intensity
B1 | 16

Molecular target: AgCyk3
Test: as above
Method in brief: as §1

Binder | SPOT peptide array binding signal intensity
B1 | 1.5

Molecular target: AgFus1
Test: as above
Method in brief: as §1

Binder | SPOT peptide array binding signal intensity
B1 | ≤ 0

Molecular target: AgHof1
Test: as above
Method in brief: as §1

Binder | SPOT peptide array binding signal intensity
B1 | 6.5

Molecular target: AgHse1
Test: as above
Method in brief: as §1

Binder | SPOT peptide array binding signal intensity
B1 | ≤ 0

Molecular target: AgLsb1
Test: as above
Method in brief: as §1

Binder | SPOT peptide array binding signal intensity
B1 | ≤ 0

Molecular target: AgLsb4
Test: as above
Method in brief: as §1

Binder | SPOT peptide array binding signal intensity
B1 | 16.5

Molecular target: AgMyo5
Test: as above
Method in brief: as §1

Binder | SPOT peptide array binding signal intensity
B1 | 2

Molecular target: AgNbp2
Test: as above
Method in brief: as §1

Binder | SPOT peptide array binding signal intensity
B1 | 10.5

Molecular target: AgRvs167
Test: as above
Method in brief: as §1

Binder | SPOT peptide array binding signal intensity
B1 | 2.33

Molecular target: AgSho1
Test: as above
Method in brief: as §1

Binder | SPOT peptide array binding signal intensity
B1 | ≤ 0

Molecular target: AgSla1-D1-D2
Test: as above
Method in brief: as §1

Binder | SPOT peptide array binding signal intensity
B1 | ≤ 0

Molecular target: AgSla1-D3
Test: as above
Method in brief: as §1

Binder | SPOT peptide array binding signal intensity
B1 | ≤ 0

Molecular target: CaAbp1-D1
Test: as above
Method in brief: as §1

Binder | SPOT peptide array binding signal intensity
B1 | 272

Molecular target: CaAbp1-D2
Test: as above
Method in brief: as §1

Binder | SPOT peptide array binding signal intensity
B1 | 81

Molecular target: CaBbc1
Test: as above
Method in brief: as §1

Binder | SPOT peptide array binding signal intensity
B1 | 484

Molecular target: CaBem1-D1
Test: as above
Method in brief: as §1

Binder | SPOT peptide array binding signal intensity
B1 | 12

Molecular target: CaBzz1-D1
Test: as above
Method in brief: as §1

Binder | SPOT peptide array binding signal intensity
B1 | 41

Molecular target: CaBzz1-D2
Test: as above
Method in brief: as §1

Binder | SPOT peptide array binding signal intensity
B1 | 20

Molecular target: CaCyk3
Test: as above
Method in brief: as §1

Binder | SPOT peptide array binding signal intensity
B1 | 58.5

Molecular target: CaFus1
Test: as above
Method in brief: as §1

Binder | SPOT peptide array binding signal intensity
B1 | 42

Molecular target: CaHof1
Test: as above
Method in brief: as §1

Binder | SPOT peptide array binding signal intensity
B1 | ≤ 0

Molecular target: CaHse1
Test: as above
Method in brief: as §1

Binder | SPOT peptide array binding signal intensity
B1 | ≤ 0

Molecular target: CaLsb1
Test: as above
Method in brief: as §1

Binder | SPOT peptide array binding signal intensity
B1 | ≤ 0

Molecular target: CaLsb4
Test: as above
Method in brief: as §1

Binder | SPOT peptide array binding signal intensity
B1 | 27

Molecular target: CaMyo5
Test: as above
Method in brief: as §1

Binder | SPOT peptide array binding signal intensity
B1 | 3

Molecular target: CaNbp2
Test: as above
Method in brief: as §1

Binder | SPOT peptide array binding signal intensity
B1 | 61

Molecular target: CaRvs167
Test: as above
Method in brief: as §1

Binder | SPOT peptide array binding signal intensity
B1 | 2

Molecular target: CaRvs167-3
Test: as above
Method in brief: as §1

Binder | SPOT peptide array binding signal intensity
B1 | ≤ 0

Molecular target: CaSho1
Test: as above
Method in brief: as §1

Binder | SPOT peptide array binding signal intensity
B1 | 6

Molecular target: CaSla1-D1-D2
Test: as above
Method in brief: as §1

Binder | SPOT peptide array binding signal intensity
B1 | 83

Molecular target: CaSla1-D3
Test: as above
Method in brief: as §1

Binder | SPOT peptide array binding signal intensity
B1 | ≤ 0

Molecular target: ScAbp1
Test: as above
Method in brief: as §1

Binder | SPOT peptide array binding signal intensity
B1 | 21

Molecular target: ScBbc1
Test: as above
Method in brief: as §1

Binder | SPOT peptide array binding signal intensity
B1 | 5

Molecular target: ScBem1-D1
Test: as above
Method in brief: as §1

Binder | SPOT peptide array binding signal intensity
B1 | ≤ 0

Molecular target: ScBzz1-D1
Test: as above
Method in brief: as §1

Binder | SPOT peptide array binding signal intensity
B1 | 4.5

Molecular target: ScBzz1-D2
Test: as above
Method in brief: as §1

Binder | SPOT peptide array binding signal intensity
B1 | 1

Molecular target: ScCyk3
Test: as above
Method in brief: as §1

Binder | SPOT peptide array binding signal intensity
B1 | 3

Molecular target: ScFus1
Test: as above
Method in brief: as §1

Binder | SPOT peptide array binding signal intensity
B1 | ≤ 0

Molecular target: ScHof1
Test: as above
Method in brief: as §1

Binder | SPOT peptide array binding signal intensity
B1 | 0.5

Molecular target: ScHse1
Test: as above
Method in brief: as §1

Binder | SPOT peptide array binding signal intensity
B1 | 20.5

Molecular target: ScLsb1
Test: as above
Method in brief: as §1

Binder | SPOT peptide array binding signal intensity
B1 | ≤ 0

Molecular target: ScLsb2
Test: as above
Method in brief: as §1

Binder | SPOT peptide array binding signal intensity
B1 | ≤ 0

Molecular target: ScLsb3
Test: as above
Method in brief: as §1

Binder | SPOT peptide array binding signal intensity
B1 | 252

Molecular target: ScLsb4
Test: as above
Method in brief: as §1

Binder | SPOT peptide array binding signal intensity
B1 | ≤ 0

Molecular target: ScMyo3
Test: as above
Method in brief: as §1

Binder | SPOT peptide array binding signal intensity
B1 | 11.5

Molecular target: ScMyo5
Test: as above
Method in brief: as §1

Binder | SPOT peptide array binding signal intensity
B1 | 2

Molecular target: ScNbp2
Test: as above
Method in brief: as §1

Binder | SPOT peptide array binding signal intensity
B1 | 2

Molecular target: ScPex13
Test: as above
Method in brief: as §1

Binder | SPOT peptide array binding signal intensity
B1 | 2

Molecular target: ScRvs167
Test: as above
Method in brief: as §1

Binder | SPOT peptide array binding signal intensity
B1 | 101

Molecular target: ScSho1
Test: as above
Method in brief: as §1

Binder | SPOT peptide array binding signal intensity
B1 | 0.5

Molecular target: ScSla1-D1-D2
Test: as above
Method in brief: as §1

Binder | SPOT peptide array binding signal intensity
B1 | ≤ 0

Molecular target: ScSla1-D3
Test: as above
Method in brief: as §1

Binder | SPOT peptide array binding signal intensity
B1 | 30.2

Molecular target: SpAbp1-D1
Test: as above
Method in brief: as §1

Binder | SPOT peptide array binding signal intensity
B1 | 206

Molecular target: SpBbc1
Test: as above
Method in brief: as §1

Binder | SPOT peptide array binding signal intensity
B1 | ≤ 0

Molecular target: SpBzz1-D1
Test: as above
Method in brief: as §1

Binder | SPOT peptide array binding signal intensity
B1 | 162

Molecular target: SpBzz1-D2
Test: as above
Method in brief: as §1

Binder | SPOT peptide array binding signal intensity
B1 | ≤ 0

Molecular target: SpCyk3
Test: as above
Method in brief: as §1

Binder | SPOT peptide array binding signal intensity
B1 | 2

Molecular target: SpHof1
Test: as above
Method in brief: as §1

Binder | SPOT peptide array binding signal intensity
B1 | 73

Molecular target: SpHof1-2
Test: as above
Method in brief: as §1

Binder | SPOT peptide array binding signal intensity
B1 | 8.75

Molecular target: SpHof1-3
Test: as above
Method in brief: as §1

Binder | SPOT peptide array binding signal intensity
B1 | 25.5

Molecular target: SpHse1
Test: as above
Method in brief: as §1

Binder | SPOT peptide array binding signal intensity
B1 | 76.8

Molecular target: SpLsb1
Test: as above
Method in brief: as §1

Binder | SPOT peptide array binding signal intensity
B1 | ≤ 0

Molecular target: SpLsb4
Test: as above
Method in brief: as §1

Binder | SPOT peptide array binding signal intensity
B1 | 376

Molecular target: SpMyo1
Test: as above
Method in brief: as §1

Binder | SPOT peptide array binding signal intensity
B1 | 12.5

Molecular target: SpNbp2
Test: as above
Method in brief: as §1

Binder | SPOT peptide array binding signal intensity
B1 | ≤ 0

Molecular target: SpPex13
Test: as above
Method in brief: as §1

Binder | SPOT peptide array binding signal intensity
B1 | ≤ 0

Molecular target: SpRvs167
Test: as above
Method in brief: as §1

Binder | SPOT peptide array binding signal intensity
B1 | 94

Molecular target: SpSla1-D1-D2
Test: as above
Method in brief: as §1

Binder | SPOT peptide array binding signal intensity
B1 | 1

Molecular target: SpSla1-D3
Test: as above
Method in brief: as §1

Binder | SPOT peptide array binding signal intensity
B1 | ≤ 0
